Laboratory results published in PubChem BioAssay (NCI).
The panel holds about 83,000 compounds, 20% with a hit somewhere; the sample as a whole holds those more often.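 Single-dose data. Exposure time 48 hours. Values below 10 considered active.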 A number with no mark means an inactive call. Active and inactive are the calls of the source.

test system: A498 renal; test: NCI-60 one-dose screen, 48 h (100 = growth as untreated, 0 = no growth, -100 = all killed); details: 10 µM unless noted
Description: Growth inhibition of the A498 human tumor cell line is measured as a screen for anti-cancer activity. Cells are grown in 96 well plates and exposed to the test compound for 48 hours. Compounds are tested at a single concentration, which is 10^-5 M for most compounds. The reported endpoint is percent growth (GI% or GIPRCNT), where numbers from 0 - 100% represent growth inhibition, and numbers from -100% - 0 represent cell death. For example, a value of 40 represents 60% growth inhibition. A value of 0 means no net growth occurred over the course of the experiment. A value of -40 indicates 40% of cells at the beginning of the experiment died by the end of the experiment. A value of -100 means all cells are dead at the end of the experiment.
NCI-60 Human Tumor Cell Lines Screen was performed using the standard one-dose NCI protocol, which is described in more detail at https://dtp.cancer.gov/discovery_development/nci-60/default.htm.
Compounds with GIPRCNT values below 10 were considered active. Activity score was based on GIPRCNT using the following formula: […]
Score is 0 for GIPRCNT values of 100 or above, 50 for GIPRCNT values of 0, and 100 for GIPRCNT values of -100.

Compound | growth
Clc1ccc2[nH]cc(-c3nn4cc(-c5cccnc5)nc4s3)c2c1 | 109%
CNC(=O)c1cc(N2CCc3cc(NC(=O)Nc4ccc(N5CCOCC5)c(C(F)(F)F)c4)ccc32)ccn1 | 60%
CCOC(=O)c1cnc2c(-c3ccc(Cl)c(Cl)c3)cnn2c1 | 82.8%
CCOC(=O)c1cccc(NC2=C(Cl)C(=O)C(C)=C(C)C2=O)c1 | 89.1%
COc1ccccc1Cn1cc(C#N)c(N)c1C(=O)c1ccc(Br)cc1 | 77.7%
CC(=O)Nc1cc(N2CCOCC2)c2nc(NC(=O)c3[nH]c(C)c(Cl)c3Cl)sc2c1 | 95.6%
O=C(/C=C/c1ccc(Cl)c(Cl)c1)Nc1ncc(Cc2ccc(Cl)c(Cl)c2)s1 | 99.8%
O=C1Nc2ccccc2/C1=N\c1nnc(-c2ccccc2)o1 | 90.7%
CC[C@H](CC[C@@H](C)[C@H]1CC[C@H]2[C@@H]3CC(=O)C4=CC(=O)/C(=C/c5ccc([N+](=O)[O-])cc5)C[C@]4(C)[C@H]3CC[C@]12C)C(C)C | 108%
Nn1c(=O)n(-c2cccc(C(F)(F)F)c2)c(=O)c2cc(-c3ccc(F)cc3F)ccc21 | -20.6% (active)
N#CC1=C2NCCCNc3oc(nc3C#N)Cc3ccccc3CC(=N1)O2 | 95.5%
CN1CCN(c2ccc(Nc3nc(NCCNS(=O)(=O)c4ccc(Cl)cc4)c4sccc4n3)cc2)CC1 | 94.2%
O=C(Nc1ccc(N2CCOCC2)cc1)Nc1ccc2c(ccn2C(=O)c2cccc(F)c2)c1 | 87.7%
CC1=C(C)C(=O)C(Nc2ccc3c(c2)OCCO3)=C(Br)C1=O | 103%
O=S(=O)(NCCCNc1nccc(-c2[nH]c(-c3ccccc3)nc2-c2ccc(F)c(O)c2)n1)c1cccc2ccccc12 | 73.1%
CN1CCN(c2ccc(Nc3nc(NCCCNS(=O)(=O)c4ccccc4)c4sccc4n3)cc2)CC1 | 131%
CN1CCN(Cc2ccc(NC(=O)c3cncc(C#Cc4cnc5ccc(OCC(F)F)nn45)c3)cc2C(F)(F)F)CC1 | -91.7% (active)
C#Cc1nc(/C=C/C(=O)NO)cs1 | 17.9%
Cn1c(SCC(=O)c2ccc(Br)cc2)nc2ccccc2c1=O | 92.7%
CS(=O)(=O)c1ccc(/C(=N/N=C(N)N)c2ccc(Cl)cc2)cc1 | 76.9%

Compound | growth
Cc1ccc2c(n1)C(=O)C(Cl)=C(Nc1ccc(C(C)C)cc1)C2=O | 133%
O=S(=O)(NCCCNc1nccc(-c2[nH]c(-c3ccccc3)nc2-c2ccc(F)c(O)c2)n1)c1ccc(C(F)(F)F)cc1 | 28.3%
CC(=O)Nc1nc(C)c(-c2csc(Nc3ccccc3)n2)s1 | 16%
Nc1ccc(Nc2ncnc3sc4c(c23)CCN(Cc2ccccc2)C4)cc1 | 95.3%
CCCCc1nc2c(N)nc3ccccc3c2n1Cc1ccc(OC)cc1 | 35.7%
COc1cc(-c2nc(-c3ccccc3)[nH]c2-c2ccnc(NCCCNS(=O)(=O)c3ccc(C)cc3)n2)ccc1F | 84.1%
C#Cc1cc(OC)c(C(=O)Nc2ccc(F)cc2C(=O)Nc2cccc(S(=O)(=O)C(F)(F)F)c2)cn1 | -18.2% (active)
Cc1ccc(-c2cc3nc(C(Cl)Cl)nc(-c4ccc(S(=O)(=O)N(C)C)cc4)n3n2)cc1 | 101%
O=C(NNc1nc2cc(F)cc(F)c2n2cccc12)c1cccnn1 | 4.83% (active)
CCC(=C(c1ccc(OCCN(C)C)cc1)c1ccc(OCCN(C)C)cc1)c1ccc(Cl)cc1 | -23.3% (active)
COc1ccc(C2CC(c3cccc(OCCCCOc4cccc(C5=NOC(c6ccc(OC)cc6)C5)c4)c3)=NO2)cc1 (stereo not given) | 111%
O=C(CCCCCCNC(=O)C(O)(O)C(F)(F)F)Nc1ncc(-c2ccccc2)s1 | -41.8% (active)
Cc1ccc(NC2=C(Cl)C(=O)c3nc(C)ccc3C2=O)c(C)c1 | 60.5%
COc1ccc2c(c1)c(/C=N/Nc1ccnc3cc(Cl)ccc13)cn2C | -90% (active)
CCOP(=O)(OCC)OC[C@]12CC[C@@H](C)[C@H](C)C1C1=CC[C@@H]3[C@@]4(C)CCCNC(C)(C)[C@@H]4CC[C@@]3(C)[C@]1(C)CC2 (stereo not given in full) | 66.3%
Brc1cccc(-c2cc(-c3cnc4c(c3)OCCO4)n[nH]2)c1 | 50.6%
COc1ccc(/C=N\NC(=O)c2cnn(CC(O)c3ccccc3)c2N)cc1OCc1ccc(Cl)cc1 (stereo not given) | 48%
Cc1ccc2c(n1)C(=O)C(Cl)=C(Nc1cccc(C)c1C)C2=O | 64%
CC(C)NC(=O)c1cc(-c2ccc(NC(=O)Nc3ccc(F)cc3)cc2)nc2cccnc12 | 107%
CC1(C)C=Cc2cc(/C(N)=N/C(N)=N/c3nc4ccccc4s3)ccc2O1 | 114%
